# Data reported in PubChem BioAssay AID1347426 (Functional Genomics Laboratory (NCATS/FGL), 2020).
# The whole screen tested about 31,000 sequences, of which about 1,400 (4.5%) were called active. The entries come from a sample that favours actives as a whole. A number with no mark means an inactive call.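 The calls were made as follows: active = median seed-adjusted z-score above 1 or below -1; inactive = the rest.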
# Assay: Novel Modifiers of Survival Motor Neuron (SMN) Protein: Gene Identification via Genome-wide siRNA Screen;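 also: luminescence tracks full-length SMN protein made from the SMN2 reporter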
# Settings: HEK293T SMN2-luciferase reporter, siRNA knockdown, 72 h; actives lie on both sides
# Procedure, shortened: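 Each of three siRNAs per gene is reverse-transfected (1 pmol) into reporter HEK293T cells whose luciferase output tracks SMN protein level. After 72 h culture, ONE-Glo luminescence is control-normalized, log10-transformed and MAD-standardized; Common Seed Analysis deprioritizes seed-driven hits.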
row,Sequence,median seed-adjusted z-score
1,GGGCUGUUGUAAUAGUGGATT against SFPQ,-1.15 (active)
2,CAUCAUCUCUGGAACUCUUTT against ALAS2,-0.142
3,GGAGGAUACUUUAGAACAATT against NDC80,0.0855
4,CUGCCUUGAUGACACCAGATT against TRIM16,0.345
5,GGGUAAACGAUUCCAGCAATT against N-PAC,0.0542
6,AGAACUUUGUGCACCGUGATT against ZAP70,-0.674
7,CGCACGCUCUUCAAAUUCUTT against ADRA2A,-0.65
8,GCAGGGCAUUUAUGGGACATT against KRT79,0.338
9,GAGUAUGCCGUGAAGAUCATT against RPS6KA2,0.139
10,CAAGAAGCAUUAUUACGAUTT against PPIL2,-0.467
11,CAACCACACUAACGAGAUUTT against GLRX,-0.0561
12,GAGCCUCCUCAAAUCCAAATT against SERPING1,-0.244
13,GGAAUCGUGGAGAAUAUGATT against NUBP2,-0.21
14,GGUCGAAAAGCAAACUCAATT against PTPRN2,-0.104
15,AGGUGAUGCAGGACAGAAATT against COL18A1,-0.441
16,CCACGAACAAUAAUCCCAATT against KCNA3,0.213
17,GAUCCUCAGUAAACCUAUUTT against DDX46,-1.24 (active)
18,GGACAAUGUUGGGAAUAGATT against GPATCH2,0.0828
19,AGUACAACCUGGUGACGCATT against ZNF710,0
20,AGAUUAAGGAUAUGGAUGATT against CHRNA9,-0.454
21,CCCUCCAUGGAAUAGAAUATT against FCER1A,-0.0293
22,CUGCCGCAAUGACAACAAATT against TRIM42,-0.153
23,GGAUCGAUAUCAAGAUAUUTT against AVEN,0.184
24,GGUCCGCAAAGGCUUCUGATT against VWA1,0.289
25,GGCUAUACAGGGUAGACAATT against PXDNL,-0.186
26,GCAAGAAUCCCUAAAGCAUTT against BAG2,-0.87
27,GCUAAUCCAUUUGAUGACATT against PYGO1,-1.23 (active)

row,Sequence,median seed-adjusted z-score
1,GGAGGAAACUUCAACUUGUTT against PHF20L1,0
2,AGAUCAUGACUUGUGCUGATT against SEZ6L2,-0.331
3,GAGUAAACCUCGAAACCGATT against MAP3K13,-0.121
4,CAGUUGUCCUUGUGGAUAATT against TTF1,1.76 (active)
5,ACAAAAUUGCUACAUCAAATT against ECHDC1,0.554
6,CCAAAGCUCUCAUCGGAGATT against GNS,0
7,GGAACGAGGCAGAUAUGGATT against NMNAT2,-1.58 (active)
8,GCCUUGAUCAAGUAACAGATT against PARD6B,0.315
9,GCUUAUGCGUAGAUCCUUUTT against SMYD4,0.272
10,GGACAUGUGCGUCUACCGATT against HOXD13,0.116
11,CCAAGAAACUGCGAGACAATT against CNGA2,-0.0447
12,GGAUCUGUAUCAAGCCGUUTT against APC,0.154
13,GAGACAAGCUUCAACCACATT against SERPINA5,-1.01 (active)
14,GUCUAUCUCUUGUCUAAAATT against HYAL4,-0.236
15,CCUCAUCAACUCUGACAUATT against LMO2,0
16,CACAGAUUCGAGAAAUUCATT against SF3B1,-3.65 (active)
17,GAACUGACAUGGGAAGAUUTT against DUOX1,-1.09 (active)
18,CCUCGACCCUGUUUCUUAUTT against ARL4D,-0.523
19,CGGUCUCACCUGCACCAAATT against SSPO,0.397
20,GCCGAAUUGUUUCUAGUUATT against PIN1,0.156
21,GACCAUACCCAGUACCGAUTT against MYH15,-0.939
22,GGAUUCUUGUUGGACUAAUTT against RHBDD1,0.00277
23,AGUACUUUGUAUUGGGAUATT against RCE1,-1.19 (active)
24,GGUUGGUGAUGUCAAGUAUTT against CDKL2,-0.293
25,GGACCACUAUUUACAGCAATT against FUCA2,0.562
26,ACCUGUUAAUGGCCUUUGUTT against SLC30A3,-1.26 (active)
27,UCAACCCUCUGAUAGAAGATT against EID2,-1.04 (active)
